# Experimental data: PMC4336329 (PLoS ONE, 2015)
# Hit rate of the full screen: of about 310,000 compounds, about 14,000 (4.5%) showed an effect of 50% or more. Effects have a minus sign here. The sample holds strong results, similar compounds and a random draw of the others, so the mix is not that of the screen.
# Biological target: human ether-à-go-go-related gene (hERG) potassium channel (human, UniProt Q12809)
# Assay: primary screen, population patch clamp on CHO cells stably expressing hERG; higher = less effect of the substance
# 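Further: peak tail current of the secondary pulse compared with the same well before compound.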
# human ether-à-go-go-related gene (hERG) potassium channel, sequence (Q12809 whole entry, looked up): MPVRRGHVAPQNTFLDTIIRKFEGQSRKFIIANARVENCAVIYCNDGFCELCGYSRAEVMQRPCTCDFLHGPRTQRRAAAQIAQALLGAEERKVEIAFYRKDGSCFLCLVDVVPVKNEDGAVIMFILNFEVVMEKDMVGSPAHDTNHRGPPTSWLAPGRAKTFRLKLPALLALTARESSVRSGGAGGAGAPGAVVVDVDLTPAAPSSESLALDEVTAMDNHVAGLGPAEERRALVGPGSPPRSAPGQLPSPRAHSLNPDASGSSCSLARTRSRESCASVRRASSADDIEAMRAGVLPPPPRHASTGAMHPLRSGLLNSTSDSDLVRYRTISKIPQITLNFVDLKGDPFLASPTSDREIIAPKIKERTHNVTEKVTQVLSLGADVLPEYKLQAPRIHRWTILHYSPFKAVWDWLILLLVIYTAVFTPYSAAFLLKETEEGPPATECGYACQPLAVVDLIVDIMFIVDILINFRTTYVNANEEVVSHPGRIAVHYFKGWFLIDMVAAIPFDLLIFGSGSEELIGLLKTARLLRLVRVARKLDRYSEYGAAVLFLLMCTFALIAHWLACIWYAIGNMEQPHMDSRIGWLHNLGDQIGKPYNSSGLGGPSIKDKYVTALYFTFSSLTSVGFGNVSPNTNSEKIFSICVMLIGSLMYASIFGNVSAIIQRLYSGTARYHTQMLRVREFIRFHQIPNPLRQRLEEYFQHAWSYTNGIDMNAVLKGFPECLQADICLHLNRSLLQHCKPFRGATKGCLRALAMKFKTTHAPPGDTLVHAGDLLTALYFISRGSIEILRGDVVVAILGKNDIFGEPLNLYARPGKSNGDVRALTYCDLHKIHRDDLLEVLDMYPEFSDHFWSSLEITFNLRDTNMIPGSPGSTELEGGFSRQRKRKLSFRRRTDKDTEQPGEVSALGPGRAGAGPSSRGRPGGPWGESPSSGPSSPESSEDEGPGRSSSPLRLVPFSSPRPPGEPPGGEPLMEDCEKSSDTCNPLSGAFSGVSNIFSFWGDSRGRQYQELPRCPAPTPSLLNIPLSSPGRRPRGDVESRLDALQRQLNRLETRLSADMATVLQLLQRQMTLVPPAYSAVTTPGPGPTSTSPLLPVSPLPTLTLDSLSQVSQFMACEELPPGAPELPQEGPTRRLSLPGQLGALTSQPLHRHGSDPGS
row,SMILES,"hERG current change (%, negative = inhibition) at 10uM"
1,COc1ccc(-n2c(CN3CCN(c4ccccn4)CC3)nc3ccc([N+](=O)[O-])cc3c2=O)c(OC)c1,-55.5%
2,COC(=O)c1cn(NC(=O)Cc2cccc(OC)c2)c(=O)c2ccccc12,12%
3,COc1cc(NC(=O)CSCc2ccccc2)c(C(=O)O)cc1OC,11.2%
4,NC(=O)CC(NC(=O)c1ccccc1)c1ccc(NCC2CC2)c([N+](=O)[O-])c1 (centres unmarked),-35.3%
5,COc1cccc(NC(=O)CSc2nnc(-c3ccoc3C)n2CC2CCCO2)c1 (centres unmarked),-1.09%
6,CCOC(=O)Cc1cc(=O)n(-c2nc3ccccc3s2)[nH]1,5.12%
7,O=C(Nc1ccccc1F)C1(c2ccccc2)CC1(Cl)Cl (centres unmarked),-70%
8,Cc1cc(C)cc(OC(=O)CCN2C(=O)c3ccccc3C2=O)c1,-3.19%
9,Clc1ccc(-c2nc(N3CCCCC3)nc3ccccc23)cc1,4.29%
10,COc1ccc(S(=O)(=O)N2CCCN(CC(=O)Nc3ccc(NC(C)=O)cc3)CC2)cc1,2.8%
11,COc1ccc(S(=O)(=O)N2CCCOC2CNC(=O)C(=O)NCc2ccco2)cc1 (centres unmarked),-22%
12,CCN1CCN(C(CNS(=O)(=O)c2ccc(Br)cc2)c2cccnc2)CC1 (centres unmarked),-65.8%
13,COc1ccc(NS(=O)(=O)c2cn(C)cn2)cc1,11.9%
14,CCN(CC)S(=O)(=O)c1cccc(NC(=S)NC(=O)/C=C/c2ccc(S(=O)(=O)N3CCOCC3)cc2)c1,-6.82%
15,CC(=O)c1ccc(-n2c(C)ccc2-c2ccccc2)cc1,1%
16,O=[N+]([O-])c1cc(C(F)(F)F)ccc1Sc1nccn1Cc1ccccc1,-30.3%
17,Cc1ccc2c(c1)N(C(=O)CCC(=O)NCCN1CCOCC1)CCO2,-5.63%
18,COc1ccc(C(N)=O)cc1NC(=O)c1cccc(F)c1,18.9%
19,CCc1ccc(OCCOCC(O)CN2CCN(Cc3ccc(Cl)cc3)CC2)cc1.Cl (centres unmarked),-73.5%
20,COc1ccc(C(=O)NNC(=O)CN2CCC(n3nnc4cc(C(F)(F)F)ccc43)CC2)cc1,-10.4%
21,O=[N+]([O-])c1ccc(NCCCNS(=O)(=O)c2ccccc2)c(Cl)c1,-14.3%
22,CN(C)CCCN1c2ccc([N+](=O)[O-])cc2CCc2cc([N+](=O)[O-])ccc21,-50.3%

row,SMILES,"hERG current change (%, negative = inhibition) at 10uM"
1,Cc1sc(NC(=O)c2sc3nc4c(C)cccc4cc3c2N)c(C#N)c1C,8.29%
2,CCCCc1ccc(N=N/C(C(=O)Nc2ccc(NC(C)=O)cc2OC)=C(/C)O)cc1,-50.2%
3,O=C(CCC(=O)N1CCN(c2ccc(F)cc2)CC1)N1CCN(c2ccc(F)cc2)CC1,-43.9%
4,Cc1csc(SCCN2C(=O)c3ccccc3C2=O)n1,2.6%
5,CCN1C(=O)C(CC(=O)Nc2ccc(OC)cc2)N(CCc2ccc(F)cc2)C1=S (centres unmarked),-6.48%
6,O=C(CSc1c2c(nc3cc(Cl)ccc13)CCCC2)NCCN1CCOCC1,3.58%
7,CCc1cccc(C)c1N(C(=O)Cn1c(=O)[nH]c2ccccc21)C(C)COC (centres unmarked),-4.31%
8,CC(NCC(O)COc1ccc2ccccc2c1)c1ccccc1.O=C(O)C(=O)O (centres unmarked),-44%
9,O=C(CN(c1ccc2c(c1)OCCO2)S(=O)(=O)c1ccccc1)NCc1ccco1,4.37%
10,CN(C)CCCN(Cc1ccccc1)C(=S)NCc1ccccc1,-24.7%
11,CC(C)Cc1ccc(C(=O)Nc2ccc(Cc3ccncc3)cc2)o1,-57.6%
12,CCN(CC)CC(=O)Nc1nc(-c2ccc(Cl)cc2)cs1,-35.8%
13,Cc1cc(=O)n(C)c(=O)n1CCCCOc1ccc([N+](=O)[O-])cc1,-68.9%
14,CC(O)C(=O)N/N=C/c1ccccc1C(=O)O (centres unmarked),14%
15,O=C(NCCO)/C(=C/c1ccc(Br)cc1)NC(=O)c1cccs1,-14%
16,CCCC1=Nc2cc(C(=O)NCCCN3CCOCC3)ccc2Sc2ccccc21,-9.32%
17,O=C(N/N=C/c1ccccn1)C1CC1,-69.4%
18,COCCn1c(C)cc(C2=NNC(=Nc3ccc(OC)cc3)SC2)c1C,1.3%
19,COC(=O)CN1C(=S)N(c2ccc(OC)cc2)C(=O)/C1=C/c1cccs1,34%
20,CCOc1ccccc1N1CCN(Cc2cnc(-c3ccccc3)[nH]2)CC1,-40.6%
21,COc1ccccc1NC(=O)C(C)OC(=O)c1cccc(-n2cnnn2)c1 (centres unmarked),-35.2%
22,C/C(=N\NC1=NCCN1)c1ccc(N)c([N+](=O)[O-])c1,-15.2%
